# Whole data set: some 33,000 sequences, median “E-score (-0.5 to 0.5)” near -0.0059, cut for the highest 2% near 0.26. This excerpt belongs to a sample that is enriched for the highest values.
# Molecular target: T1, Cin5 (UniProt P40917)
# T1 sequence: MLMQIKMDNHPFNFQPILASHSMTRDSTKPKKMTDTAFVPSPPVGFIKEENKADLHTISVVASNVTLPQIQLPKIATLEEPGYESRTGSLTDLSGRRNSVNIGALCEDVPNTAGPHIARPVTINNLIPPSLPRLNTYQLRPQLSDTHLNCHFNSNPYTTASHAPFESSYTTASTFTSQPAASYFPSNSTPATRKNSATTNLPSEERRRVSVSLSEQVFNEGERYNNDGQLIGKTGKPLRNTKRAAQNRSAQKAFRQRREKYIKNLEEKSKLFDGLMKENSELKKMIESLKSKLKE
# Test: PBM E-score (8-mer binding enrichment) (E-score (-0.5 to 0.5)); higher = stronger / more preferred TF binding
# Conditions: protein concentration: 100 nM; construct: GST-full length
# Protocol: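 Universal 'all 10-mer' protein binding microarrays (Agilent AMADID 015681) probed with GST-tagged S. cerevisiae TFs (full-length or DBD) made by in vitro transcription/translation (PURExpress), about 100-200 nM. Bound TF was detected with fluorescent anti-GST. Each ungapped 8-mer (which stands for itself and its reverse complement) is scored by the PBM enrichment score (E-score), a modified Wilcoxon-Mann-Whitney statistic from -0.5 to +0.5, computed with the Universal PBM Analysis Suite. Scale: above 0.35 generally sequence-specific binding.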
row,Sequence,PBM E-score
1,ACCTAAGC,0.327
2,CGGTGGTC,-0.098
3,AAAATGGA,0.29
4,ACACGCCT,-0.127
5,ACTAAACA,0.258
6,TCGATGCA,0.152
7,TACATCCA,0.0256
8,AACTCGGC,0.121
9,AAAAGAAT,0.257
10,CCTCCGAG,-0.16
11,ACCCTCAT,-0.136
12,GCCAGCCA,-0.193
13,ACTTCTAT,0.0803
14,ATACAGGG,0.121
15,ATTACTGA,0.108
16,CCATAATC,0.245
17,CATAATTA,0.308
18,ACGCCCGA,-0.032
19,ATTTGTAA,0.326
20,TCTAGAGA,-0.228
21,ATAACGCC,0.0372
22,ATAGTTGG,-0.0107
23,TATATTGA,0.287
24,CGGACTTC,-0.131
25,ACCTAATA,0.246

row,Sequence,PBM E-score
1,TCGGCAGA,-0.0269
2,ATGTACAA,0.0216
3,ATAGAATG,0.209
4,AGGGTGCA,-0.148
5,GGCCAGAC,-0.24
6,AGCCTAAA,-0.0722
7,GTGATGTA,0.172
8,TAGTAAAA,0.137
9,CGAGCGCA,0.0288
10,AAATAATA,0.313
11,CGGGCCTA,-0.236
12,CTCCGCCC,-0.173
13,ATTATAAG,0.188
14,ACGAAGAT,0.116
15,CCCATATA,0.178
16,GTAGTAAA,0.149
17,GTAACGCA,0.0946
18,ATCGTAAC,0.0852
19,ACAGCGAA,-0.00314
20,CCTTGCAC,-0.0869
21,CGTGATGA,-0.0266
22,TAACTAGA,0.306
23,AATAATTG,0.0887
24,CTAAATCA,0.00062
25,CTATATAA,0.0999

row,Sequence,PBM E-score
1,AGTTTGAA,0.0821
2,ACGTCTCA,0.124
3,ATAGTAAT,0.358
4,AGTTCTAC,-0.141
5,ACATGGCT,-0.0786
6,AATACTGT,0.258
7,TCGTCGAA,-0.161
8,ACTAAAGA,-0.0785
9,ACTTACAC,-0.04
10,CATATTAA,0.275
11,GAATCCAA,0.0873
12,AGACAGAG,-0.0616
13,AAATTACA,0.248
14,CATCTCAC,0.0306
15,AAGAAAAT,0.159
16,AAAGCGTC,-0.113
17,ATACCATG,0.0359
18,ATTTAGTA,0.303
19,ATGCTTTA,-0.0364
20,CAGCTTAG,0.0588
21,CTGACTAA,0.36
22,CCTTTGCA,-0.0748
23,GACTCCAA,-0.226
24,TAATTATA,0.351
25,GAAAAACA,-0.0228

row,Sequence,PBM E-score
1,CGGCTTAA,0.19
2,GACTGCCC,-0.188
3,CCTATTAA,0.111
4,TGTAAACA,0.0928
5,AAGTCAGA,0.0006
6,CGCCATCA,-0.202
7,ACCGGTAC,-0.217
8,ACCGGGAC,-0.0537
9,GTAGATAC,0.0747
10,GTAAGCTA,0.36
11,GAATCCGA,0.0296
12,TAATACCA,0.279
13,AGGACCTC,-0.0477
14,CCGACCGG,-0.211
15,AACGCGAT,0.0765
16,CTAATTTA,0.158
17,ACAGAACA,0.136
18,ACTACATA,0.207
19,CCGTCATC,-0.075
20,GAATAATA,0.291
21,AAATATTC,0.183
22,ATACTACA,0.285
23,GAAGCTTA,0.171
24,ATGATGTG,0.145
25,GTTGTTAA,0.284

row,Sequence,PBM E-score
1,CAATACCA,0.0989
2,TTAAGTAA,0.423
3,ACTAGCAA,0.00926
4,GTGACACA,0.096
5,AATGCATT,0.259
6,ATACTGAC,0.192
7,GCAAAAGC,-0.0287
8,AATATATG,0.248
9,GTACTTCA,0.279
10,ATTAATCG,0.228
11,CATAGCCC,-0.222
12,ATGAATAA,0.142
13,CAGTAATA,0.254
14,AATGCATG,0.183
15,GATACTGA,0.124
16,GCATAATA,0.235
17,CTGGTTTC,0.0335
18,ATTATATC,0.197
19,CCCTATTA,-0.0143
20,AAACTAGA,-0.116
21,CCGCGCGC,0.0301
22,TATAACAA,0.295
23,CGATTACA,0.177
24,ATTCTTGG,0.153
25,GAAGCAGC,-0.162

row,Sequence,PBM E-score
1,TCGTGGAA,0.263
2,CTAGCCTC,-0.159
3,ATGTAAGC,0.431
4,AGATGATA,0.212
5,AACAAATT,0.274
6,ATTACATA,0.355
7,CCTAATCG,0.155
8,AGTCCCTA,-0.176
9,CATCTCAA,0.0545
10,AAAATGGG,-0.0874
11,CCCCGACG,-0.00202
12,GTGTATTA,0.273
13,ATATTACG,0.376
14,GTGCAAAA,-0.037
15,CCTGGTAC,-0.1
16,CAGCTTAC,0.312
17,ATATTAGA,0.159
18,CTGTAATA,0.105
19,CAATTACA,0.242
20,GGTAATCA,0.289
21,ATACCTAA,0.286
22,AGTACGAA,0.167
23,CACCAGTG,-0.0701
24,AGCTTCAG,-0.115
25,CCATAAAA,0.0525

row,Sequence,PBM E-score
1,ATTAGTTA,0.315
2,ACATGTAA,0.168
3,AGTTCGCA,0.0133
4,GAATAACA,0.26
5,ATCCTCTG,0.0169
6,CGCCAGGA,-0.0898
7,AACAATTG,0.0983
8,GTAAGCAA,0.419
9,AATTCGCC,0.154
10,GAGCCACC,-0.354
11,AGCAGCAG,-0.0447
12,TGACGTCA,0.425
13,ATTGTTAC,0.276
14,CCGGTTGC,0.00629
15,GCGATTAA,0.209
16,GTAATTAA,0.13
17,CGCCCCAC,0.131
18,AAATATCA,0.179
19,ATATTGTA,0.151
20,CACGTGGG,-0.172
21,AAAGATAG,-0.0374
22,AAAAAATA,0.213
23,AAATTACG,0.171
24,ATATAAAA,0.154

# Source: the supplement of paper PMC3334620
